# Test results reported in ChEMBL document CHEMBL1157539, “Thousands of chemical starting points for antimalarial lead identification” (Nature, 2010).
# Values joined by “and” are separate entries in the source; they are usually repeats but may differ in a detail not shown here. Equal entries are not always repeated.
# Legend:
# Assay type in all cases: functional
# Plasmodium falciparum [1] = assay: GSK_TCMDC: Inhibition of Plasmodium falciparum 3D7 in whole red blood cells, using parasite LDH activity as an index of growth. Test compounds present at 2uM
# Plasmodium falciparum [2] = assay: GSK_TCMDC: Inhibition of Plasmodium falciparum Dd2 in whole red blood cells, using parasite LDH activity as an index of growth. Test compounds present at 2uM
# HepG2 = assay: GSK_TCMDC: Percent inhibition of human HepG2 cell line. Test compounds present at 10uM.
SMILES,Inhibition (Plasmodium falciparum [1]),Inhibition (Plasmodium falciparum [2]),Inhibition (HepG2)
Cl.c1cc2[nH]c(CCCCCc3nc4cc(C5=N[C@@H]6CCCC[C@@H]6N5)ccc4[nH]3)nc2cc1C1=N[C@@H]2CCCC[C@@H]2N1,96%,98%,8%
COc1cccc(C=Cc2nc(=O)c3ccccc3o2)c1OC,97%,97%,0%
COc1ccc2nccc([C@@H](O)CN3CCC(c4cc(-c5ccc(Cl)cc5)[nH]n4)CC3)c2n1,97%,56%,43%
Oc1cccc(CNCCCN(Cc2ccccc2)c2ccccc2)c1,99%,97%,7%
Clc1ccccc1CN1CCC(NCc2cccc(-n3ccnc3)c2)CC1.O=C(O)C(F)(F)F,100%,43%,6%
CCOc1cc[nH]c(=O)n1,97%,95%,0%
N#Cc1ccccc1C1CCN(C2CCC(Nc3cc(-c4cccnc4)ccn3)CC2)CC1 (stereo unspecified),100%,78%,38%
CN1CCCC(CN2CCN(Cc3cccc(-c4ccc(-c5nc6cc(F)ccc6[nH]5)cc4)c3)CC2)C1.O=C(O)C(F)(F)F (stereo unspecified),100%,100%,78%
Cc1ccc(Cl)cc1NC(=O)c1c(-c2ccccc2Cl)noc1C,88%,37%,9%
Cn1cncc1C(=O)Nc1ccc(-c2ccc(-c3nc4cc(C(F)(F)F)ccc4[nH]3)cc2)cc1,100%,33%,24%
CCN(CC)CCOC(=O)c1ccc(NC(=O)c2cn(-c3ccccc3)nc2-c2cccs2)cc1.Cl,100%,59%,25%
CCOC(=O)c1nc(-c2cccnc2)[nH]c1NC(=S)NCc1ccccc1,100%,100%,10%
Cl.O=C(Nc1ccc2c(c1)CCNCC2)c1ccc(-c2ccc(Cl)cc2)cc1,96%,38%,71%
CNc1ccc(CNCc2ccc(-c3ccc(-c4nc5cccc(C)c5[nH]4)s3)cc2)cc1.O=C(O)C(F)(F)F,100%,94%,29%
NC1CCCN(Cc2ccc(-c3ccc(-c4nc5ccccc5[nH]4)s3)cc2)C1.O=C(O)C(F)(F)F (stereo unspecified),100%,99%,40%
O=C(Nc1ccc2c(c1)CN(Cc1ccc(N3CCCC3)o1)CCC2)c1cncs1.O=CO,84%,37%,15%
COc1cc(OC)nc(C(Sc2ccc(NC(=O)c3cccs3)cc2)c2ccccc2)n1 (stereo unspecified),97%,96%,7%
C=C[C@H]1CN2CC[C@H]1C[C@H]2[C@H](O)c1ccnc2ccc(OC)cc12.Cl [QUININE HYDROCHLORIDE],99% and 100%,79% and 99%,13% and 0%
COc1cc2nc(NCc3ccccc3)nc(NCc3ccccc3)c2cc1OC,100%,100%,66%
CN(C)CC(=O)Nc1ccc(Nc2nccc(NCC(O)c3ccccc3)n2)cc1 (stereo unspecified),95%,2%,0%
Cc1cnc(CN(Cc2ccc(-c3ccc(CNCCc4ccc(S(C)(=O)=O)cc4)cn3)cc2)C(=O)c2ccc([N+](=O)[O-])c(C)c2)cn1.O=C(O)C(F)(F)F,93%,15%,0%
COc1cc(O)c2c(=O)c(OC)c(-c3cccc(Cl)c3OCC(=O)O)oc2c1OC,100%,0%,0%
COc1ccc2ncc(C#N)c(CCN3C[C@H](CNCc4ccccc4)[C@H](O)C3)c2n1.Cl,91%,24%,3%
COc1ccc(C(=O)Cn2nc(-c3ccc(Cl)cc3)ccc2=O)c(OC)c1,93%,70%,0%
CCN(CC)CCN(Cc1ccc(-c2ccc(C(F)(F)F)cc2)cc1)C(=O)Cn1c(CCc2cc(F)cc(F)c2)nc(=O)c2ccccc21.O=C(O)C(O)C(O)C(=O)O,91%,80%,30%
CC(=O)N1N=C(c2ccc(Cl)cc2)Sc2c1nc(-c1ccccc1)n2C(C)=O,100%,81%,0%
COC(=O)c1ccc(NC(=O)Nc2cccc(CCNCc3ccccc3)c2)cc1.O=C(O)C(F)(F)F,96%,10%,2%
